{"source": "PubChem BioAssay (NCI)", "note": "About 83,000 compounds went through this panel and 20% of them were active in at least one assay; those are over-represented in the sample as a whole.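 Treatment: one concentration, 48 hours, 96-well format. Scoring: percent growth, with anything below 10 considered active.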 Unmarked numbers belong to inactive results. The source made the active and inactive calls.", "data": [{"test_system": "HT29 colon", "experiment": "NCI-60 one-dose screen, 48 h (100 = growth as untreated, 0 = no growth, -100 = all killed)", "details": "10 µM unless noted", "protocol": "Growth inhibition of the HT29 human tumor cell line is measured as a screen for anti-cancer activity. Cells are grown in 96 well plates and exposed to the test compound for 48 hours. Compounds are tested at a single concentration, which is 10^-5 M for most compounds. The reported endpoint is percent growth (GI% or GIPRCNT), where numbers from 0 - 100% represent growth inhibition, and numbers from -100% - 0 represent cell death. For example, a value of 40 represents 60% growth inhibition. A value of 0 means no net growth occurred over the course of the experiment. A value of -40 indicates 40% of cells at the beginning of the experiment died by the end of the experiment. A value of -100 means all cells are dead at the end of the experiment.\nNCI-60 Human Tumor Cell Lines Screen was performed using the standard one-dose NCI protocol, which is described in more detail at https://dtp.cancer.gov/discovery_development/nci-60/default.htm.\nCompounds with GIPRCNT values below 10 were considered active. Activity score was based on GIPRCNT using the following formula: […]\nScore is 0 for GIPRCNT values of 100 or above, 50 for GIPRCNT values of 0, and 100 for GIPRCNT values of -100.", "values": [{"smiles": "CC1=CC(=O)C=CC1(C)C(Cl)(Cl)Cl", "note": "(stereo not given)", "growth": "83.1%"}, {"smiles": "CCCOS(=O)(=O)c1ccccc1", "growth": "110%"}, {"smiles": "CCCCCCCCCCCC1N=C(N)N=C(N)N1c1cccc(Br)c1", "note": "(stereo not given)", "growth": "-81.8% (active)"}, {"smiles": "CCCCCCCCC(=O)OCCCC(CCC(CCC1CCCO1)OC(=O)CCCCCCCC)OC(=O)CCCCCCCC", "note": "(stereo not given)", "growth": "93%"}, {"smiles": "CCN(CC)CC(O)CNc1ccc(NCC2CO2)c2c1C(=O)c1ccccc1C2=O", "note": "(stereo not given)", "growth": "-42.9% (active)"}, {"smiles": "C/C(=N\\NC(=S)N1CC2CCC(CC2)C1)c1ccccn1", "growth": "6.46% (active)"}, {"smiles": "CCOC(=O)c1c(C)[nH]c2ccc(O)cc12", "growth": "96.3%"}, {"smiles": "CC(=O)C1Cc2ccccc2C1=O", "note": "(stereo not given)", "growth": "104%"}, {"smiles": "CN1CCC(c2ccccc2)(c2ccccc2)C(=O)C1", "growth": "81.7%"}, {"smiles": "Cc1ccc2cccc(OC(=O)Nc3cccc(C(F)(F)F)c3)c2n1", "growth": "56.2%"}, {"smiles": "Clc1ccc(Cc2nc3ccccc3s2)cc1", "growth": "118%"}, {"smiles": "CCCCN(CCCC)CCCCCCCCCCO", "growth": "89.2%"}, {"smiles": "CCCCCCCCCCCCNCCCc1ccccc1", "growth": "7.89% (active)"}, {"smiles": "CC(C)(C)c1ccc(O)c(Br)c1", "growth": "103%"}, {"smiles": "CC(/C=N/NC(N)=S)Cc1ccc(C(C)C)cc1", "note": "(stereo not given)", "growth": "47.1%"}, {"smiles": "O=C1Nc2ccc(Br)cc2C1=O", "growth": "100%"}, {"smiles": "Nc1nc(-c2ccccc2)nc(N)c1N=O", "growth": "14.5%"}, {"smiles": "CN(C)c1ccc(/C=C/c2nccc3ccccc23)cc1", "growth": "98.6%"}, {"smiles": "OC(CSc1ccccc1)CN1CCN(c2ccc(Cl)cc2)CC1", "note": "(stereo not given)", "growth": "101%"}, {"smiles": "O=C1C=CC(=O)N1C1CCCCCCCCCCC1", "growth": "45.2%"}, {"smiles": "CCc1cnc2ccccc2c1/C=C/c1ccc(N(C)C)cc1", "growth": "5.62% (active)"}, {"smiles": "COc1ccc2nc3cc([N+](=O)[O-])ccc3c(NNc3ccccc3)c2c1", "growth": "94%"}, {"smiles": "O=C(/C=C/C(Cl)(Cl)Cl)Nc1ccc(Cl)cc1", "growth": "94.7%"}, {"smiles": "CCN(CC)CCNc1ccc([N+](=O)[O-])c2sc3ccccc3c(=O)c12", "growth": "9.13% (active)"}, {"smiles": "Oc1ccc(Nc2ccc3ccccc3c2)cc1", "growth": "95.8%"}, {"smiles": "COc1cc2c(c(OC)c1OC)-c1ccc(NCc3ccccc3)c(=O)cc1[C@@H](NC(C)=O)CC2", "growth": "-8.12% (active)"}, {"smiles": "Cc1nnc(N/N=C/c2ccc([N+](=O)[O-])o2)[nH]c1=O", "growth": "27.5%"}, {"smiles": "CC1(C)N=c2cc3c(cc2N1c1ccc(Cl)cc1)=Nc1ccccc1N3c1ccc(Cl)cc1", "growth": "60.4%"}, {"smiles": "CCOC(=O)C1=C(C(=O)c2ccccc2)C(c2cccc([N+](=O)[O-])c2)C(C(=O)c2ccccc2)=C(C(=O)OCC)N1", "growth": "94.3%"}, {"smiles": "O=C(O)c1ccc2c(c1)C(=O)c1ccccc1C2=O", "growth": "108%"}, {"smiles": "O=C1C=CC(=O)N1c1cc(Cl)c(Cl)cc1Cl", "growth": "101%"}, {"smiles": "Cc1nn(CCO)c(C)c1N=[N+]([O-])c1c(C)nn(CCO)c1C", "growth": "-14% (active)"}, {"smiles": "CCC(=O)c1cc([N+](=O)[O-])c(Br)s1", "growth": "41.6%"}, {"smiles": "Nc1ccc(C(=O)/C=C/c2ccccc2)cc1", "growth": "96.5%"}, {"smiles": "CCCN(CCC)C(=O)c1ccc(C)cc1", "growth": "96%"}, {"smiles": "CCCCCCCCCCCCCCCCCC[S+](C)CC", "note": "(stereo not given)", "growth": "4.75% (active)"}, {"smiles": "c1ccc2sc(SSN3CC4CCC(CC4)C3)nc2c1", "growth": "114%"}, {"smiles": "Cc1cc(C)c([I+]c2c(C)cc(C)cc2C)c(C)c1", "growth": "-10.5% (active)"}, {"smiles": "CCCCCCCCCCCCCCCc1ccc(C(=O)C[n+]2ccccc2)cc1", "growth": "-39.3% (active)"}, {"smiles": "O=C(/C(Cl)=N/O)c1ccc(-c2ccccc2)cc1", "growth": "80.1%"}]}]}
